Experimental data as given in the supplement of paper PMC6555819.

What was measured:
Assay in all cases: PBM binding z-score (relative to random genomic background probes); higher = stronger binding; sequences stand for … in GC…GCGATTGACAGCGTAGAATGAAGG
[1] = tested on: PPARg:RXRa DBDmut IVT, anti-RXR (DBD mutation: RXRa K156A/R161A, NR concentration 270 nM, RXRa partner concentration 90 nM)
How it was run: (§1)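 Binding z-scores were set against random background probes. The data came from custom Agilent 4×180K protein-binding microarrays carrying double-stranded probes with 34-nt variable regions, incubated 1 h with ligand-free nuclear receptor dimers. Partner-specific antibodies detected binding, and scanned fluorescence was regression-normalized.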

[2] = tested on: PPARg:RXRa IVT, anti-PPARg (NR concentration 270 nM, RXRa partner concentration 90 nM)
How it was run: as §1

[3] = tested on: PPARg DBDmut:RXRa IVT, anti-PPARg (DBD mutation: PPARg1 K132A/R137A, NR concentration 270 nM, RXRa partner concentration 90 nM)
How it was run: as §1

[4] = tested on: PPARg DBDmut IVT, anti-PPARg (DBD mutation: PPARg1 K132A/R137A, NR concentration 270 nM)
How it was run: as §1

[5] = tested on: PPARg homodimer (NR concentration 180 nM)
How it was run: as §1

[6] = tested on: PXR:RXRa (NR concentration 270 nM, RXRa partner concentration 90 nM)
How it was run: as §1

[7] = tested on: PXR homodimer (NR concentration 270 nM)
How it was run: as §1

[8] = tested on: RARa:RXR (NR concentration 270 nM, RXRa partner concentration 90 nM)
How it was run: as §1

[9] = tested on: RARa homodimer (NR concentration 270 nM)
How it was run: as §1

[10] = tested on: RARb:RXRa (NR concentration 270 nM, RXRa partner concentration 90 nM)
How it was run: as §1

Row | Sequence | PBM binding z-score [1] | PBM binding z-score [2] | PBM binding z-score [3] | PBM binding z-score [4] | PBM binding z-score [5] | PBM binding z-score [6] | PBM binding z-score [7] | PBM binding z-score [8] | PBM binding z-score [9] | PBM binding z-score [10]
1 | CGTCAAAGTTCAAGGCAACGTAACAGAAAGCAGC | 0.106 | 1.35 | -0.0637 | 0.203 | 2.24 | 3.56 | 1.41 | 2.87 | 0.477 | 4.98
2 | CCTACTGGGCCAAGGTCATAGATCAGTCAAAGCA | 3.5 | 4.88 | 0.145 | -0.588 | 2.21 | 3.28 | 0.536 | 4.12 | 0.339 | 3.23
3 | CGTCAAAGTTCAAGGTAATGTAACAGAAAGCAGC | 0.0949 | 2.03 | 0.311 | 0.686 | 2.57 | 3.95 | 2.92 | 3.38 | 1.61 | 5.14
4 | GATACAGGGTCATCTAGAGGCCAGAGTATGGAAA | 1.93 | 3.6 | 0.707 | 0.0112 | 3.91 | 4.97 | 0.378 | 6.28 | 0.58 | 4.48
5 | CAAACTAGGTCACAGAGGTCAAACTCCGTGCGTA | 8.63 | 8.81 | 2.84 | 2.43 | 5.38 | 6.91 | 12.1 | 7.81 | 3.49 | 5.52
6 | CCTTACGGGTCACTCAAGGTTATAGCATCGGAGT | 2.86 | 3.83 | 1.98 | 1.29 | 3.87 | 6.13 | 1.3 | 4.95 | 0.631 | 4.07
7 | CCTGCTAGTTCATGGTCAGCTAATCTACAGTATG | 0.644 | -0.0239 | -0.434 | -0.632 | -0.0541 | 0.563 | 0.0644 | 0.225 | -0.814 | 1.55
8 | CAAAGTAGGTCAAGAGGTCAAAGTCCGCTTCCCG | 8.4 | 8.84 | 1.65 | 1.18 | 5.39 | 6.22 | 3.31 | 7.83 | 2.53 | 5.55
9 | AGAGTGAGGTTACCAAAGATCAGGGAAACGCTTG | 1.07 | 1.49 | -0.228 | -0.0667 | 0.744 | 1.7 | 0.558 | 1.97 | 0.667 | 2.48
10 | CAAACTAGGTCAAGAGGTCAAACTCCGCTTCCCG | 8.21 | 8.74 | 4.72 | 2.13 | 6.57 | 6.37 | 4.12 | 8.15 | 2.88 | 5.41
11 | CCTGCTAGTTCAATGGTCAGCTAAAGCAGCTCGC | 0.00571 | -0.344 | -0.548 | -1.19 | 0.058 | 0.465 | -0.0496 | 0.242 | -0.645 | 1.49
12 | TCATATAGGTAATAGGTGAAAGTCGGTGTGGTAA | 4.73 | 4.33 | 0.889 | 1.42 | 1.61 | 0.866 | 0.435 | 1.56 | 1.65 | 0.581
13 | ATCGAAACGTCGACGAGGTGAGTATACACCGTTT | -0.306 | 0.572 | 0.364 | 1.43 | -0.489 | -0.346 | -0.33 | -0.0607 | 0.109 | -0.0586
14 | GATACAGGGTCAAGGCCAGAATACGCGTATTGAT | 2.36 | 4.04 | 0.884 | 0.396 | 2.82 | 3.9 | 0.4 | 4.79 | 0.95 | 4.6
15 | CGGACTGGGGCAAAGGTTACCATACTCAGTACGA | 6.11 | 6.8 | 0.377 | 0.924 | 1.68 | 2.76 | -0.252 | 3.88 | 0.372 | 2.42
16 | GATACAGGGTCAACTAGAGGCCAGAGTATGGAAA | 2.63 | 3.97 | 1.7 | 0.682 | 3.88 | 4.77 | 0.995 | 6.02 | 0.807 | 4.8
17 | TCATATAGGTAATCAGGTGAAAGTCCGTAAGTTA | 5.4 | 5.17 | 1.73 | 1.86 | 1.32 | 0.832 | 0.68 | 1.14 | 1.28 | 0.56
18 | ATCGAAAGGTCGTGAAGTGAGTATACAGAAAGGC | 0.0713 | 1.76 | 1.63 | 1.88 | 1.75 | 2.66 | 0.278 | 3.39 | 1.2 | 3.73
19 | TCTCGGAGGACACGAAAGGTCTGAGCTCGACATC | 1.62 | -0.101 | -0.378 | -0.264 | 0.204 | -0.0379 | -0.678 | 0.227 | -0.321 | 1.7
20 | CATACAGGGACAGCTAGGCCAGAGTAGGGACGGC | -0.69 | -0.181 | -1.17 | 0.371 | -0.647 | -0.731 | -0.605 | -0.361 | 0.0521 | 0.723
21 | CGTCAAAGTTCACCTAAGGTAACGTAAAGCACGC | 0.554 | 2.63 | 0.556 | 0.77 | 3.35 | 5.29 | 3.14 | 4.17 | 0.893 | 5.21
22 | TAGCCTAGGTCATTCAGGGGCCAGTATGGAAAGC | 1.58 | 2.93 | 0.514 | -0.26 | 2.13 | 2.46 | -0.398 | 3.77 | 0.0659 | 4.11
23 | TCTCGGATGACACGAAAGGTCAGAGCTCGACATC | 1.88 | 1.33 | 0.619 | 1.03 | 3.4 | 3.7 | 0.17 | 4.37 | 1.07 | 3.68
24 | CCTACTGGGCCATACAGAGGTCATTGATCATATG | 4.36 | 4.21 | 1.03 | 0.445 | 4.53 | 5.28 | 2.92 | 5.24 | 1.8 | 3.12
